In PubChem BioAssay AID449762 (Southern Research Specialized Biocontainment Screening …, 2010):
The campaign covered roughly 330,000 compounds. About 1,900 (0.58%) were called active. About 4% were inconclusive and are not listed. Not all results are given here. Measured potencies and affinities stand elsewhere. Values without a mark were called inactive. No stated cut-off is given here; in the data, inconclusive means inhibition above about 70% without an active follow-up result; inactive means below that.

Test: M. tuberculosis growth inhibition, HTS (AID 449762);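 further: bacterial growth assessed after seven days of incubation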
Conditions: M. tuberculosis H37Rv growth inhibition, 7H9 media; at 25 µM; active compounds read high

SMILES | inhibition
COc1ccc(C(=O)CCN2CCc3cc(OC)c(OC)cc3C2)cc1 | 68.3%
COc1cc2c(cc1OC)CN(CCOc1ccc(Br)cc1)CC2 | -0.08%
COc1cc(OC)cc(C(=O)N[C@H](C(=O)OCC(=O)c2c[nH]c3ccccc23)C(C)C)c1 | -5.93%
C=C1SC(Nc2c(C)cc(C)cc2C)=NC12CCCCC2 | 4.72%
Cc1cc(C)n(Cc2ccc(C(=O)NN)o2)n1 | -3.98%
CCOC(=O)C1CCN(c2nc(C)nc3c2oc2ccccc23)CC1 | 13.6%
Cc1nc(N2CCOCC2)c2oc3ccccc3c2n1 | -22.1%
CCOc1ccc(C2CC(c3ccc(CC)cc3)Nc3nc(N)nn32)cc1 (configuration not stated) | 53.9%
CCCCc1nc2cc(C(=O)NCc3nccn3CC)ccc2o1 | -0.01%
O=C(NNC(=S)NC1CCCCC1)c1sc2ccccc2c1Cl | 4.12%
O=C(NC(=S)NCCO)c1sc2ccccc2c1Cl | -1.03%
COC(=O)C1CCN(C(=O)COC(=O)c2cc(-c3cccs3)nn2-c2ccccc2)CC1 | 68.6%
NC(=O)COC(=O)c1cc(-c2cccs2)nn1-c1ccccc1 | 3.52%
O=[P+](Cc1ccccc1)Cc1ccccc1 | 5.56%
CCOc1cc2c(cc1OCC)-n1cccc1C(c1ccc(OC)cc1)NC2 (configuration not stated) | 12.2%
CCOc1cc2c(cc1OCC)-n1cccc1C(c1ccc(F)cc1)NC2 (configuration not stated) | 4.18%
CCN1CCN(C(C(=O)NC2CCCCC2)c2ccc(Cl)cc2)CC1 (configuration not stated) | -6.43%
Cc1cc(-c2ccc(C)c(S(=O)(=O)NCCCN3CCN(c4ccccc4)CC3)c2)on1 | 36.8%
COc1ccc(-c2cc(C)no2)cc1S(=O)(=O)NCCCN1CCN(c2ccccc2)CC1 | 1.94%
c1ccc2c(c1)nc1n2CCS1 | -2.74%
COc1cc(C(=O)NNC(=O)c2ccc3ccccc3n2)cc(OC)c1OC | 5.84%

SMILES | inhibition
COc1cccc(NC(=O)/C=C/c2ccccc2[N+](=O)[O-])c1 | -3.12%
CCn1c2ccccc2c2nnc(SCCN3CCCCC3)nc21 | 5.94%
CCN(CC)CCSc1nnc2c3ccccc3n(Cc3ccccc3)c2n1 | 3.52%
CCOC(=O)C1(CC2CCCCO2)CCN(Cc2nc3ccccc3nc2C)CC1 (configuration not stated) | 0.36%
CCOC(=O)c1cccc(NC(=O)C2CCN(S(=O)(=O)c3cccs3)CC2)c1 | -3.98%
COCCCNC(=O)c1sc2ncnc(N3CCc4ccccc4C3)c2c1C | 22.6%
CCN1CCN(C(=O)c2sc3ncnc(N4CCc5ccccc5C4)c3c2C)CC1 | 1.76%
O=C(NCCN1CCCCC1)c1ccc2c(c1)OCCO2 | 1.64%
O=C(O)CCC(=O)N1CCN(c2nc(-c3ccccc3Cl)c3cc(Br)ccc3n2)CC1 | 8.23%
O=C(O)CCCC(=O)N1CCN(c2nc(-c3ccccc3Cl)c3cc(Br)ccc3n2)CC1 | 2.83%
Cc1ccc(N(C(=O)c2csnn2)C(C(=O)NC2CCCCC2)c2ccccn2)c(C)c1 (configuration not stated) | -6.22%
COc1cc(CC(=O)O)ccc1OCc1ccccc1 | -4.67%
COc1ccc(N(CC(=O)NC2CCCCC2)C(=O)CNC(=O)c2cccs2)cc1OC | -4.95%
CCNC(=O)c1ccccc1NC(=O)c1cccc(S(=O)(=O)N2CCOCC2)c1 | 1.29%
COc1ccc(C(=O)NC(C)C2CC3CCC2C3)c(OC)c1 (configuration not stated) | 7.27%
Cc1ccccc1C(=O)NC(C)C1CC2CCC1C2 (configuration not stated) | 4.28%
COc1ccc(C(=O)NC(C)C2CC3CCC2C3)cc1 (configuration not stated) | 0.61%
CC(NC(=O)c1ccccc1Cl)C1CC2CCC1C2 (configuration not stated) | 4.24%
Cn1cnnc1SCC(=O)NCCc1ccccc1 | 0.84%
COC(=O)CCC(=O)Nc1cccc(Br)c1 | -7.91%
CC(C)(C)NC(=O)CSc1ncnc2c1nnn2Cc1ccccc1Cl | 18%

SMILES | inhibition
COCCCN1C(=O)c2ccc(C(=O)N3CCN(c4ccc(OC)cc4)CC3)cc2C1=O | 0.38%
Cc1cc(C)c(-n2nnnc2SCC(=O)c2cc3ccccc3o2)c(C)c1 | -0.74%
CCOC(=O)CNC(=O)CSc1nnc(NC(=O)c2ccc3c(c2)OCO3)s1 | -3.99%
COC(=O)CSc1nnc(NC(=O)c2ccc3c(c2)OCO3)s1 | 56.1%
COc1cccc(N2CCN(C(=O)c3cccn4c(=O)c5c(C)c(C)sc5nc34)CC2)c1 | -1.68%
CCOc1ccc(CCNC(=O)COC(=O)c2cc(OC)c(OC)c(OC)c2)cc1OCC | -6.27%
Cc1nnc(NC(=O)c2csc3c2CCC(C)C3)s1 (configuration not stated) | 6.53%
CCc1nnc(NC(=O)c2csc3c2CCC(C)C3)s1 (configuration not stated) | 0.85%
O=C(C1CCCN1S(=O)(=O)c1ccc(Cl)c(Cl)c1)N1CCOCC1 (configuration not stated) | 1.37%
OCC[C@H]1C[C@@H](O)[C@H](O)[C@]2(OCc3ccccc32)O1 | 4.05%
CN(C)CCCNC(=S)N(CCN(C)C)Cc1cc2cc3c(cc2[nH]c1=O)OCCO3 | -2.66%
CCOc1ccccc1N1CCN(CC(=O)Nc2cc(C)on2)CC1 | -0.33%
CC(=O)Nc1ccccc1O | -6.49%
O=C(Nc1ccccc1O)c1ccccc1O | -2.76%
CCC(=O)c1ccc(OCC(O)CNC2CCCC2)cc1 (configuration not stated) | -4.31%
Cc1ccc(Cn2ncc3c(N4CCN(Cc5ccc(Cl)cc5)CC4)ncnc32)cc1 | 35%
Clc1ccc(Cn2ncc3c(N4CCCC4)ncnc32)cc1 | 6.77%
COc1ccc(NC(=O)c2c3c(nc4ccccc24)CCC3)cc1 | 2.33%
CCC(O)(CC)C(=O)NN(C(=O)CCl)c1ccccc1 | 64.9%
CCCC(O)(CCC)C(=O)NN(C(=O)CCl)c1ccccc1 | 64.3%
